Inconclusive results are not listed. Unmarked numbers belong to inactive results. Active and inactive are the calls of the source. Unless noted, calls come from the whole dose curve; as a rule, active = well fitted curve in the direction sought with a large enough effect; inconclusive = small, poorly fitted or top-dose-only effect, or another doubt; inactive = no such curve, though single readings can be large; an effect the other way counts as inactive or inconclusive.

Experiment [1] has as its target Aldehyde dehydrogenase, mitochondrial (Homo sapiens) (UniProt P05091). As to the kind of experiment: qHTS for Inhibitors of the Aldehyde Dehydrogenase Family (ALDH2) Confirmatory screens (AID 2061303; active = well fitted inhibition curve with a large enough effect; title and protocol of this record describe different tests; note: nearly all actives have a fitted effect of over 45% in size; note: potency is the fitted concentration of half-maximal effect). Background: Quantitative high-throughput screening tests each substance at several concentrations.
Experiment [2] can be described thus: qHTS for Inhibitors of the Aldehyde Dehydrogenase Family (ALDH1A2, ALDH1A3, ALDH2, ALDH3A1) (AID 2061307). For Potency: test system not described further here; potency is the fitted concentration of half-maximal effect. Note: nearly all actives have a fitted effect of over 50% in size.
For experiment [3], the target named is Aldehyde dehydrogenase, mitochondrial (Homo sapiens) (UniProt P05091). The experiment in a line: qHTS for Inhibitors of the Aldehyde Dehydrogenase Family (ALDH2) Primary screen (AID 2061308).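 Note: plate controls were vehicle for no effect and reference inhibitor for full effect; nearly all actives have a fitted effect of over 55% in size.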
The target of experiment [4] is Retinal dehydrogenase 2 (Homo sapiens) (UniProt O94788). As to the kind of experiment: qHTS for Inhibitors of the Aldehyde Dehydrogenase Family (ALDH1A2) Confirmation screens (AID 2061314). Note: nearly all actives have a fitted effect of over 65% in size. Note: potency is the fitted concentration of half-maximal effect.
Experiment [5] addresses Retinaldehyde dehydrogenase 3 (Homo sapiens) (UniProt P47895). The experiment in a line: qHTS for Inhibitors of the Aldehyde Dehydrogenase Family (ALDH1A3) Primary screen (AID 2061315).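 Note: plate controls were DMSO vehicle for no effect and reference inhibitor for full effect.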
Experiment [6] has as its target Aldehyde dehydrogenase, mitochondrial (Homo sapiens) (UniProt P05091). The experiment in a line: qHTS for Inhibitors of the Aldehyde Dehydrogenase Family (ALDH2) Validation screens (AID 2061302; active = well fitted inhibition curve with a large enough effect; title and protocol of this record describe different tests;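 note: plate controls were DMSO vehicle for no effect and maximal DPI positive control response for full effect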).
Experiment [7] has as its target Retinaldehyde dehydrogenase 3 (Homo sapiens) (UniProt P47895). As to the kind of experiment: qHTS for Inhibitors of the Aldehyde Dehydrogenase Family (ALDH1A3) Validation screen (AID 2061312). Note: % is set by controls: 0 for no effect and ±100 for the full control effect; nearly all actives have a fitted effect of over 45% in size.
Experiment [8] has the same target. The experiment in a line: qHTS for Inhibitors of the Aldehyde Dehydrogenase Family (ALDH1A3) Confirmatory screens (AID 2061311). Note: potency is the fitted concentration of half-maximal effect; nearly all actives have a fitted effect of over 60% in size.
Experiment [9] addresses Aldehyde dehydrogenase 1A1 (Homo sapiens) (UniProt P00352). The experiment in a line: qHTS for Inhibitors of the Aldehyde Dehydrogenase Family (ALDH1A1) Confirmatory screens (AID 2061316). Note: potency is the fitted concentration of half-maximal effect; nearly all actives have a fitted effect of over 65% in size.
A short description of experiment [10]: BET inhibitor-based combinations targeting novel dependencies in MECOM-rearranged (r) AML: SET-2 cell line (AID 2202231).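 For viability: plate controls were DMSO treated cells for no effect and wells without cells for full effect.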 Note: nearly all actives have a fitted effect of over 35% in size. Note: potency is the fitted concentration of half-maximal effect. As to conditions: SET-2 AML cells viability, CellTiter-Glo luminescence, 48 h; viability: hits give low values, concentration not given here. In a few lines:
(§1)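 A 48 hr incubation preceded viability reading by CellTiter-Glo, with 15 min room-temperature development. Dose series had 11 points; normalization used DMSO and empty wells; AUC was computed and mean-centered per line as Z-AUC.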
For orientation: ATP-based viability assays read luminescence as a measure of living cells.

A short description of experiment [11]: BET inhibitor-based combinations targeting novel dependencies in MECOM-rearranged (r) AML: OCI-AML3 cell line (AID 2202232).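 Note: series mostly up to about 46 µM; plate controls were DMSO vehicle wells for no effect and wells without cells for full effect; nearly all actives have a fitted effect of over 35% in size.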 As to conditions: Potency: OCI-AML3 viability. In short, it runs like this: as §1
Experiment [12] in a line: BET inhibitor-based combinations targeting novel dependencies in MECOM-rearranged (r) AML: MV-4-11 cell line (AID 2202233). Note: nearly all actives have a fitted effect of over 45% in size. Note: potency is the fitted concentration of half-maximal effect. In a few lines:
(§2)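 Each compound is tested in an 11-point concentration series against 500 seeded cells/well for 48 hr. The luminescent viability signal is normalized to DMSO and blank wells, then reduced to AUC and a cell-line-centred Z-AUC.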

Experiment [13] can be described thus: BET inhibitor-based combinations targeting novel dependencies in MECOM-rearranged (r) AML: HNT-34 cell line (AID 2202234). Note: nearly all actives have a fitted effect of over 35% in size. Note: potency is the fitted concentration of half-maximal effect. In a few lines: as §2
Experiment [14] can be described thus: BET inhibitor-based combinations targeting novel dependencies in MECOM-rearranged (r) AML: UCSD-AML1 cell line (AID 2202235).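 Note: series mostly up to about 46 µM; plate controls were DMSO vehicle wells for no effect and blank wells for full effect; nearly all actives have a fitted effect of over 40% in size.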 In short, it runs like this: as §2
Experiment [15] in a line: BET inhibitor-based combinations targeting novel dependencies in MECOM-rearranged (r) AML: AML-191 cell line (AID 2202236; note: nearly all actives have a fitted effect of over 35% in size; note: potency is the fitted concentration of half-maximal effect). In short, it runs like this: as §1
Experiment [16] can be described thus: BET inhibitor-based combinations targeting novel dependencies in MECOM-rearranged (r) AML: AML-194 cell line (AID 2202237;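 note: plate controls were vehicle wells for no effect and wells without cells for full effect; nearly all actives have a fitted effect of over 40% in size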). In a few lines:
as §1

`CCOc1ccc(CCNC(=O)c2cc3ncccc3n2Cc2cccc(C)n2)cc1OCC`: the Potency entry in experiment [1], in experiment [2], in experiment [3], in experiment [4] and in experiment [5] was “inactive” throughout.

`NC(CCP(=O)(O)O)C(=O)O` (centres undefined): the Potency entry in experiment [6] and in experiment [7] was “inactive” each time.

Turning to `CN1CCN(c2cnc3c(O)ccc(C(=O)O)c3c2)CC1`, the Potency result in experiment [1], in experiment [2], in experiment [3] and in experiment [5] was “inactive” each time. Also, the Potency in experiment [8] is 12.7 µM (active).

As to `Cc1cc(C)c(OP(=O)(OCc2c(-c3ccccc3)no[n+]2[O-])Oc2c(C)cc(C)cc2C)c(C)c1`, the Potency in [2] is 12.6 µM (active); in [9], 2.01 µM (active). In experiment [5], the Potency result is “inactive”.

With `Cc1cccc(C)c1OP(=O)(OCc1c(-c2ccccc2)no[n+]1[O-])Oc1c(C)cccc1C`, the Potency was 1.12 µM (active) in experiment [1], 5.04 µM (active) in experiment [2], 12.7 µM (active) in experiment [8] and 12.7 µM (active) in [4]. Further, the Potency entry in experiment [5] is “inactive”.

Turning to `COc1ccccc1CN[C@H]1C2CCN(CC2)[C@H]1C(c1ccccc1)c1ccccc1`, the Potency entry in [3], in experiment [7] and in experiment [5] was “inactive” in each case.

On to `COC1CC(O[C@H]2CC[C@]3(C)C4CC[C@]5(C)[C@@H](C6=CC(=O)OC6)[C@@H](OC(C)=O)C[C@]5(O)C4CC[C@@H]3C2)OC(C)C1O[C@@H]1O[C@H](CO)[C@@H](O)[C@H](O)[C@H]1O` (some centres undefined), for which the Potency result in [3] is “inactive”.

`COC1CC(OC2CCC3(C=O)C(CCC4C3CCC3(C)C(C5=CC(=O)OC5)CCC43O)C2)OC(C)C1O` (centres undefined): the Potency result in experiment [3] is “inactive”.

Take `O=S(=O)(Nc1nccs1)c1ccc(NCc2cccc(F)c2O)cc1`: the Potency entry in experiment [3] and in experiment [5] was “inactive” in each case.

In the case of `CCc1nn2c(=O)cc(N3CCN(C)CC3)nc2s1`, the Potency entry in experiment [3] and in experiment [5] was “inactive” throughout.

Turning to `CCN(CC)C(=O)c1ccc(C2=CC3(CCNCC3)Oc3cccc(O)c32)cc1`, the Potency entry in experiment [3], in experiment [7], in [5], in [11], in experiment [12] and in experiment [13] was “inactive” in each case. The Potency entry in [14], in experiment [15] and in [16] was “inactive” throughout. In addition, in experiment [10], the viability – broadly, a read-out of living cells in per cent, often relative to untreated cells – is 99.6%.

In the case of `O=C1CN=C(c2ccccc2Cl)c2cc(Br)ccc2N1`, the Potency result in experiment [3], in [7] and in [5] was “inactive” throughout.

For `C[C@@H](CN1CCC2(CC1)C(=O)NCN2c1cccc(F)c1)NC(=O)c1ccc(Br)cc1`, the Potency entry in experiment [3], in [7] and in [5] was “inactive” throughout.

For `C/C(=C\c1csc(C)n1)[C@@H]1C[C@@H]2O[C@@H]2CCC[C@H](C)[C@H](O)[C@@H](C)C(=O)C(C)(C)[C@@H](O)CC(=O)O1`, the Potency result in experiment [3], in [7] and in experiment [5] was “inactive” throughout. For the same molecule, the Potency in experiment [10] is 0.0332 µM (active); in experiment [12], 0.0332 µM (active); in experiment [13] it was 0.0235 µM (active); in experiment [15], 0.0235 µM (active).

For `CCCCN1[C@@H]2CC[C@H]1CC(OC(c1ccc(F)cc1)c1ccc(F)cc1)C2` (some centres undefined), the Potency entry in [3], in experiment [7] and in experiment [5] was “inactive” in each case.

Take `COC1CC(OC2CCC3(C)C(CCC4C3CCC3(C)C(C5=CC(=O)OC5)C(OC(C)=O)CC43O)C2)OC(C)C1OC1OC(CO)C(O)C(O)C1O` (centres undefined): in experiment [3], the Potency result was “inactive”.

For `Cc1ccc2nc(NC3=NC(c4[nH]ncc4Cl)C4=C(CCCC4=O)N3)oc2c1` (centres undefined), the Potency result in experiment [3] and in [5] was “inactive” in each case.

In the case of `C[C@@H]1O[C@@H](OC2CCC3(C=O)C(CCC4C3CCC3(C)C(C5=CC(=O)OC5)C(O)CC43O)C2)[C@H](O)[C@H](O)[C@H]1O[C@@H]1O[C@H](CO)[C@@H](O)[C@H](O)[C@H]1O` (some centres undefined), the Potency entry in [3] was “inactive”.

On to `CC(=O)OC[C@H](N)C(=O)c1ccccc1`, for which the Potency entry in [3] and in [5] was “inactive” throughout.

`COc1ccc(CC2C(=O)NC(C)C(=O)N(C)C3Cc4ccc(cc4)Oc4cc(ccc4OC4OC(CO)C(O)C(O)C4O)CC(C(=O)NC(C)C(=O)NC(CCC(=O)O)C(=O)N2C)N(C)C3=O)cc1` (centres undefined): in experiment [3], the Potency entry was “inactive”.

Regarding `Cc1ccccc1[C@@H](C(=O)NC1CCCCC1)N(C(=O)Cn1ccnc1C)c1cccc(F)c1`, the Potency entry in experiment [3] and in experiment [5] was “inactive” in each case.
